Measurements as given in PubChem BioAssay (NCI).
The panel holds about 83,000 compounds, 20% with a hit somewhere; the sample as a whole holds those more often.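 The endpoint reported here, percent growth, reads 100 for growth as untreated, 0 for no net growth and -100 for all cells dead.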 Calls of active or inactive are those of the source. How the source made its calls: active means growth percent below 10; inactive means the rest.

Columns and labels:
Assay in all cases: NCI-60 one-dose screen, 48 h (100 = growth as untreated, 0 = no growth, -100 = all killed)
[1] = system: DU-145 prostate; conditions: 10 µM unless noted
[2] = system: SF-268 CNS; conditions: 10 µM unless noted
[3] = system: SF-539 CNS; conditions: 10 µM unless noted
[4] = system: HCT-15 colon; conditions: 10 µM
[5] = system: SNB-75 CNS; conditions: 10 µM unless noted
[6] = system: SK-MEL-28 melanoma; conditions: 10 µM unless noted
[7] = system: SN12C renal; conditions: 10 µM unless noted
[8] = system: TK-10 renal; conditions: 10 µM unless noted
[9] = system: OVCAR-8 ovarian; conditions: 10 µM unless noted
[10] = system: NCI/ADR-RES ovarian; conditions: 10 µM unless noted
[11] = system: SW-620 colon; conditions: 10 µM unless noted
[12] = system: KM12 colon; conditions: 10 µM unless noted
[13] = system: NCI-H460 lung; conditions: 10 µM unless noted
[14] = system: 786-0 renal; conditions: 10 µM unless noted
[15] = system: M14 melanoma; conditions: 10 µM unless noted
[16] = system: PC-3 prostate; conditions: 10 µM unless noted
[17] = system: UACC-62 melanoma; conditions: 10 µM unless noted
[18] = system: HL-60(TB) leukemia; conditions: 10 µM unless noted
[19] = system: MCF7 breast; conditions: 10 µM unless noted
[20] = system: HCT-116 colon; conditions: 10 µM unless noted

Measured: growth

CC[C@@]1(C2O[C@@H](C3O[C@@](O)(CC)[C@H](C)C[C@@H]3C)C[C@@H]2C)CC[C@H]([C@]2(C)CCC3(C[C@H](O)[C@@H](C)[C@@H]([C@H](C)[C@@H](OC)[C@H](C)C(=O)O)O3)O2)O1 (some centres undefined)
inactive: [1] 44.9% | [2] 22.4% | [3] 12.6% | [4] 11.5% | [5] 16% | [6] 29.5% | [7] 31% | [8] 49.1% | [9] 31% | [10] 31.1% | [11] 11.3% | [12] 20.6%

Clc1ccc(SSC(Cl)(Cl)Cl)cc1
inactive: [13] 101% | [14] 106% | [1] 114% | [2] 104% | [3] 103% | [15] 107% | [4] 112% | [5] 106% | [16] 88.9% | [17] 116% | [6] 120% | [7] 102% | [18] 113% | [9] 107% | [10] 117% | [11] 97.6% | [19] 108% | [20] 101% | [12] 108%

CC1(C)N=C(N)N=C(N)N1c1ccc(CNC(=O)Nc2ccc(S(=O)(=O)F)c(Cl)c2)c(Cl)c1
active: [13] 7.59% | [16] 4.03% | [19] 1.42%
inactive: [14] 30.8% | [1] 31.7% | [2] 26.5% | [3] 24.9% | [15] 29.4% | [4] 47.5% | [5] 69.2% | [17] 23.9% | [6] 48.6% | [7] 17% | [8] 22.6% | [18] 21.8% | [9] 25.4% | [10] 103% | [11] 12.5% | [20] 10.1% | [12] 21.2%

NC(=O)OCC(CO)(c1ccccc1)c1ccccc1
inactive: [13] 107% | [14] 96.7% | [1] 104% | [2] 101% | [3] 96.8% | [15] 99.5% | [4] 98.8% | [5] 89.2% | [16] 93.2% | [17] 115% | [6] 112% | [7] 98.4% | [8] 97.7% | [18] 114% | [9] 100% | [10] 108% | [11] 107% | [19] 99.3% | [20] 92.1% | [12] 96.6%

O=C(O)C1(Br)CC12c1ccccc1-c1ccccc12 (centres undefined)
inactive: [13] 111% | [14] 101% | [1] 111% | [2] 100% | [3] 103% | [15] 102% | [4] 101% | [5] 104% | [16] 100% | [17] 103% | [6] 114% | [7] 107% | [8] 88% | [18] 94% | [9] 99.6% | [10] 104% | [11] 111% | [19] 93.4% | [20] 100% | [12] 99.7%

FC(F)=C(F)c1ccccc1
inactive: [13] 109% | [14] 101% | [1] 108% | [2] 111% | [3] 103% | [15] 96.7% | [4] 107% | [5] 88.8% | [16] 104% | [17] 107% | [6] 102% | [7] 112% | [8] 89.7% | [18] 90.8% | [9] 104% | [10] 106% | [11] 109% | [19] 96.9% | [20] 103% | [12] 102%

C[C@]12CC[C@H](OC3OC(O)C(O)C(O)C3O)C=C1CCC1C2CC[C@]2(C)[C@@H](c3ccc(=O)oc3)CC[C@]12O (some centres undefined)
inactive: [9] 110%
active: [13] -80.1% | [14] -84.4% | [1] -100% | [2] -99.4% | [3] -83.1% | [15] -81% | [4] -81.8% | [5] -53.2% | [16] -12.2% | [17] -84.3% | [6] -82.9% | [7] -37.7% | [8] -80.6% | [18] -57.3% | [10] -71.2% | [11] -90.5% | [19] -64.3% | [20] -95.3% | [12] -93.8%

CC1(CF)NC(=O)NC1=O (centres undefined)
inactive: [13] 112% | [14] 97.6% | [1] 116% | [2] 104% | [15] 104% | [4] 105% | [5] 89.9% | [16] 101% | [17] 96.8% | [6] 111% | [7] 94.3% | [8] 128% | [9] 102% | [10] 107% | [11] 106% | [19] 92.7% | [20] 103% | [12] 106%
